This note sets out measurements from ChEMBL document CHEMBL1961873, “Compounds: GSK PKIS; Assays: Nanosyn kinase panel” (2012).

For assay [1], the target named is Serine/threonine-protein kinase MARK2 (Homo sapiens) (UniProt Q7KZI7). The note with it: at 1 µM.
Assay [2] deals with PAS domain-containing serine/threonine-protein kinase (Homo sapiens) (UniProt Q96RG2). The following applies: at 0.1 µM.
For assay [3] the target is unchanged. The note with it: at 1 µM.
Assay [4] has as its target Phosphorylase b kinase gamma catalytic chain, skeletal muscle/heart isoform (Homo sapiens) (UniProt Q16816). The note with it: at 0.1 µM.
The target is the same in assay [5]. The note with it: at 1 µM.
Assay [6] concerns the target T1, Phosphorylase b kinase gamma catalytic chain, liver/testis isoform (Homo sapiens) (UniProt P15735).
T1 sequence (whole entry): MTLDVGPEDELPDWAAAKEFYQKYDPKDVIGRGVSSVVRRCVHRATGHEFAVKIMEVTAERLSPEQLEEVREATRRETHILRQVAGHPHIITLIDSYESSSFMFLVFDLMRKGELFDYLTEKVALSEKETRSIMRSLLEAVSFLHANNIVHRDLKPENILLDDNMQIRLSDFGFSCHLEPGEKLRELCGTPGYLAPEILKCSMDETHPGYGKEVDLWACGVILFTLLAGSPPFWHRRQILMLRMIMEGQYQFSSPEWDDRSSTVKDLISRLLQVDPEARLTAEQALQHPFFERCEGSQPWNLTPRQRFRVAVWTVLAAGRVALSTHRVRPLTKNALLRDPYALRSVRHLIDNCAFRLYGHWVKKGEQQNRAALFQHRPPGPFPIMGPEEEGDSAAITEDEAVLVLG
The following applies: at 0.1 µM.

For assay [7], the target named is T1, Phosphorylase b kinase gamma catalytic chain, liver/testis isoform (Homo sapiens). The note with it: at 1 µM.
Assay [8] addresses Serine/threonine-protein kinase pim-1 (Homo sapiens) (UniProt P11309). The following applies: at 0.1 µM.
Assay [9] shares this target. The following applies: at 1 µM.
Assay [10] addresses Serine/threonine-protein kinase pim-2 (Homo sapiens) (UniProt Q9P1W9). The note with it: at 0.1 µM.
Assay [11] has the same target. The note with it: at 1 µM.
Assay [12] deals with Serine/threonine-protein kinase pim-3 (Homo sapiens) (UniProt Q86V86). The note with it: at 0.1 µM.
Assay [13] shares this target. The note with it: at 1 µM.
In assay [14] the target is T2, MAP kinase-activated protein kinase 5 (Homo sapiens) (UniProt Q8IW41).
T2 sequence (whole entry): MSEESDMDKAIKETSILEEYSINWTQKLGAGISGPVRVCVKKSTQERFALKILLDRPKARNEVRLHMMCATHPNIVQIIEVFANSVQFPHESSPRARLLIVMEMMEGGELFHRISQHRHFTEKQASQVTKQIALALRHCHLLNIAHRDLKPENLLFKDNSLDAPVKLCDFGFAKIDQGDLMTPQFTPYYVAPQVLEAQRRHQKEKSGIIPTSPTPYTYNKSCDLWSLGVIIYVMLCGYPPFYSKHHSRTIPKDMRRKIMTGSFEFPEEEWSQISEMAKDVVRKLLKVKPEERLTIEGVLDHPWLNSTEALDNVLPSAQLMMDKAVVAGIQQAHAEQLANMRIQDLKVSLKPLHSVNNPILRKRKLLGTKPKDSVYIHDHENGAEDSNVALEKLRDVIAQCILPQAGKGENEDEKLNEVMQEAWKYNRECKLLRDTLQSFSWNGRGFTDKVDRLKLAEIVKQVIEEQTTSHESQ
The note with it: at 0.1 µM.

Assay [15] deals with T2, MAP kinase-activated protein kinase 5 (Homo sapiens). The note with it: at 1 µM.
For assay [16], the target named is Serine/threonine-protein kinase SIK1 (Homo sapiens) (UniProt P57059). The following applies: at 1 µM.
Assay [17] deals with Serine/threonine-protein kinase SIK2 (Homo sapiens) (UniProt Q9H0K1). The note with it: at 1 µM.
In assay [18] the target is T3, Serine/threonine-protein kinase TBK1 (Homo sapiens) (UniProt Q9UHD2).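 Further: values are the mean TBK1 inhibition, taken from the GSK PKIS screening data.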
T3 sequence (whole entry): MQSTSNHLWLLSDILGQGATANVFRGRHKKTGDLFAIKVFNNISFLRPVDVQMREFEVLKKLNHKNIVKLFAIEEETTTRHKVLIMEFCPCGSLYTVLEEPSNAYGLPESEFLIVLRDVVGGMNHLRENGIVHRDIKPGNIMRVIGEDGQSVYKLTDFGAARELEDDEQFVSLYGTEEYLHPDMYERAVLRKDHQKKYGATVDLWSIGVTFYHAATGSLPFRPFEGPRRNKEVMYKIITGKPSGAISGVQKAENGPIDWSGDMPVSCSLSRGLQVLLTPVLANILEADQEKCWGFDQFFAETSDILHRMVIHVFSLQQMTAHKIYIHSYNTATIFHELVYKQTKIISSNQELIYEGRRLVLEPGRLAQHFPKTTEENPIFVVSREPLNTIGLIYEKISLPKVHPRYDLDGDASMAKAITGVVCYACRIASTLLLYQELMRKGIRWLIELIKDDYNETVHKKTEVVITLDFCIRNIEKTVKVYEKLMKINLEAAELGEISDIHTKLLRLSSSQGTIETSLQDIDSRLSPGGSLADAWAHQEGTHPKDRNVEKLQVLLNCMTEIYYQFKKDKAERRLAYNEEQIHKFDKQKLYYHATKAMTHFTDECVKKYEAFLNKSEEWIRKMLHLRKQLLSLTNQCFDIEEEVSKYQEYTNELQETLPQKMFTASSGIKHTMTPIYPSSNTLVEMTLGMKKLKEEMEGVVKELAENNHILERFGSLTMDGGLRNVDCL
The following applies: at 0.1 µM.

Assay [19] deals with Serine/threonine-protein kinase SIK1 (Homo sapiens) (UniProt P57059). The following applies: at 0.1 µM.
The target in assay [20] is Serine/threonine-protein kinase SIK2 (Homo sapiens) (UniProt Q9H0K1). The following applies: at 0.1 µM.

Phosphorylase b kinase gamma catalytic chain, skeletal muscle/heart isoform (Homo sapiens), sequence (Q16816 whole entry, looked up, canonical isoform): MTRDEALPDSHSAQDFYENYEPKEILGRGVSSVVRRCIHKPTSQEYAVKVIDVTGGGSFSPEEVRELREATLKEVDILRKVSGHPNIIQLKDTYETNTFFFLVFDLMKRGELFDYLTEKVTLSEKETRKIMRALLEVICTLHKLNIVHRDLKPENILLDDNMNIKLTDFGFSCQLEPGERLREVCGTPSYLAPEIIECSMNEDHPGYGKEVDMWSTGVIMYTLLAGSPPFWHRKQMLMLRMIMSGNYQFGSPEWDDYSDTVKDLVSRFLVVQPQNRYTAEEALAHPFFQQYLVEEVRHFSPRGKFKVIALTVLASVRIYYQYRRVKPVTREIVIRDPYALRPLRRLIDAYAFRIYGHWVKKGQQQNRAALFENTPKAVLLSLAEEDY
Serine/threonine-protein kinase MARK2 (Homo sapiens), sequence (Q7KZI7 whole entry, the tested form may be a part): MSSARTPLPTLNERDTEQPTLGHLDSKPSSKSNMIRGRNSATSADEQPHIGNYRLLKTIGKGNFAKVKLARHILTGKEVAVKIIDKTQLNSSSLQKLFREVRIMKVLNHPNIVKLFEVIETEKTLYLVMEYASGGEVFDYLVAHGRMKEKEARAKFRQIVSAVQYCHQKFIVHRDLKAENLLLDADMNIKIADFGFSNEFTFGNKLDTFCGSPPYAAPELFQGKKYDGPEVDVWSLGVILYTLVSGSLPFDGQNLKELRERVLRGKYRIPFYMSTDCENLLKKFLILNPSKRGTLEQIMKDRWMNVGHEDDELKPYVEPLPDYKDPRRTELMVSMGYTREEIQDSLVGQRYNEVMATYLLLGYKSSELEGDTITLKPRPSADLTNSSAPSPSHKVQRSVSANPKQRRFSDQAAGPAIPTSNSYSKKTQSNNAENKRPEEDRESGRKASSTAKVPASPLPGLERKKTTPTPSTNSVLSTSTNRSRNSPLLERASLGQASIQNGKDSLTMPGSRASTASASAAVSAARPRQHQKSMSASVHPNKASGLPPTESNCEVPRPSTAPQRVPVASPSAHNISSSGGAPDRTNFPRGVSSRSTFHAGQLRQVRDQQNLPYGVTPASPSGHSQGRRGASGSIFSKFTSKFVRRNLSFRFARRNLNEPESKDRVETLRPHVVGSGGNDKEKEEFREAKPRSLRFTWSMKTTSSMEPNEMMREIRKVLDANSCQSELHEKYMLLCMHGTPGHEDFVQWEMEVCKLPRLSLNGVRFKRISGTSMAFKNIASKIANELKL
PAS domain-containing serine/threonine-protein kinase (Homo sapiens), sequence (Q96RG2 whole entry, the tested form may be a part): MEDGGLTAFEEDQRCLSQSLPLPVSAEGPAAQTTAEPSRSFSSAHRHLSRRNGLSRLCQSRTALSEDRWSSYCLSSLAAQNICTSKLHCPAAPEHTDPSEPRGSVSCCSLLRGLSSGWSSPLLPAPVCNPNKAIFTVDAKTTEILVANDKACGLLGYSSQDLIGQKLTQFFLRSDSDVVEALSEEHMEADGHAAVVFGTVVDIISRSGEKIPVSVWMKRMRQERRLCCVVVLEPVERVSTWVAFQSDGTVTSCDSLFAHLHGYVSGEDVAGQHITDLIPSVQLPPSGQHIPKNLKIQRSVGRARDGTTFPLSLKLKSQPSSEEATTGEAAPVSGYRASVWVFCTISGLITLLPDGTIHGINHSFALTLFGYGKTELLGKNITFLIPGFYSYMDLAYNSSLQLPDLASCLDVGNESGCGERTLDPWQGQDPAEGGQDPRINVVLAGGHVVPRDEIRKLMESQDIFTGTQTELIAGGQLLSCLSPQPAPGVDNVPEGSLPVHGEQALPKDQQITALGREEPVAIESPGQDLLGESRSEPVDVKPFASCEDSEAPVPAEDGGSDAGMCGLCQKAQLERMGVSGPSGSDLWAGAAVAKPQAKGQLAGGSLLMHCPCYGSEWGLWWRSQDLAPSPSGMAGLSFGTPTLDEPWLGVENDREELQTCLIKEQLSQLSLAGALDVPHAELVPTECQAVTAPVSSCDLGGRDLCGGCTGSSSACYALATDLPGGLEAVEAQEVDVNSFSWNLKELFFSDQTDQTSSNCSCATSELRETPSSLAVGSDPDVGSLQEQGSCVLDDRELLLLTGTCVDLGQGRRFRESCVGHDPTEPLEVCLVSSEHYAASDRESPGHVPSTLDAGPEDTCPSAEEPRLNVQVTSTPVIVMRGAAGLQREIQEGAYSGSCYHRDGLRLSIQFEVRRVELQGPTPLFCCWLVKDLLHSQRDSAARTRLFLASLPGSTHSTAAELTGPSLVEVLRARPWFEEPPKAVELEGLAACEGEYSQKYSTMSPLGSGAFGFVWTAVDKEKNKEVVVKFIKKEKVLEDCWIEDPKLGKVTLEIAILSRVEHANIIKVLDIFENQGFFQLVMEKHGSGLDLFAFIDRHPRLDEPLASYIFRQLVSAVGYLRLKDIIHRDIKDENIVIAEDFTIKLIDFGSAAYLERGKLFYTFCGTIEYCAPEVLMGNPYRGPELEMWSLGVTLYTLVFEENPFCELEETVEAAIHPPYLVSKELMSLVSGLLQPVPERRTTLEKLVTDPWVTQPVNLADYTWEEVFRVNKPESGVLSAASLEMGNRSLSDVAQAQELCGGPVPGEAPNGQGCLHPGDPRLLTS
Serine/threonine-protein kinase pim-1 (Homo sapiens), sequence (P11309 whole entry, looked up): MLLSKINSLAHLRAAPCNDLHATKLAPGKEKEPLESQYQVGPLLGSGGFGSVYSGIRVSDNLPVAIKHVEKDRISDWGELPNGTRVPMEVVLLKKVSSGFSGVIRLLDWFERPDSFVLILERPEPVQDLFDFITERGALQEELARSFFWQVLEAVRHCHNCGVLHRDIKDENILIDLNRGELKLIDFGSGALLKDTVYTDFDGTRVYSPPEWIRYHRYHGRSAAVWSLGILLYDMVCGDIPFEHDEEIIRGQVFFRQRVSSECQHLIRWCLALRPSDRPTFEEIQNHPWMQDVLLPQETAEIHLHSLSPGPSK
Serine/threonine-protein kinase SIK1 (Homo sapiens), sequence (P57059 whole entry): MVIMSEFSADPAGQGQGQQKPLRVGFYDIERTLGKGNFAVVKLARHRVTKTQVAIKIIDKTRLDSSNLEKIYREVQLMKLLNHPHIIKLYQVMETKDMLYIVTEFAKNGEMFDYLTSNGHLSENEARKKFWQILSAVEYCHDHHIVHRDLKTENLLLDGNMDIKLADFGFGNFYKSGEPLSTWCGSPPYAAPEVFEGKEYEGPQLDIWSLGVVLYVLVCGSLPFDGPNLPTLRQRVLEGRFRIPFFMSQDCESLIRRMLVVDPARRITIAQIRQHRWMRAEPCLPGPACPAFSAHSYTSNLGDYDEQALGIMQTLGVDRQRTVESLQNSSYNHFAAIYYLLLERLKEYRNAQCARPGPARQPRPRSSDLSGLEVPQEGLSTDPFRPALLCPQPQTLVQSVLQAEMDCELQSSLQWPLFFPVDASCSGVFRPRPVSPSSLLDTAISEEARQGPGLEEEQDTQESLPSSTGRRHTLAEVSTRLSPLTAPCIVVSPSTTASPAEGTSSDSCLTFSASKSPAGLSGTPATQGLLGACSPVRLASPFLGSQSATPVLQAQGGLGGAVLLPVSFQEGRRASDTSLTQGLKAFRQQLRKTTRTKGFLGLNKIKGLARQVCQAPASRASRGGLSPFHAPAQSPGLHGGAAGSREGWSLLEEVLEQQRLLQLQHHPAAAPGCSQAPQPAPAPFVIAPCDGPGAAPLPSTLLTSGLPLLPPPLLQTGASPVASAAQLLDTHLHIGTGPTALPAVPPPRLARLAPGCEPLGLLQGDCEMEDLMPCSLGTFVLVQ
Serine/threonine-protein kinase SIK2 (Homo sapiens), sequence (Q9H0K1 whole entry, looked up): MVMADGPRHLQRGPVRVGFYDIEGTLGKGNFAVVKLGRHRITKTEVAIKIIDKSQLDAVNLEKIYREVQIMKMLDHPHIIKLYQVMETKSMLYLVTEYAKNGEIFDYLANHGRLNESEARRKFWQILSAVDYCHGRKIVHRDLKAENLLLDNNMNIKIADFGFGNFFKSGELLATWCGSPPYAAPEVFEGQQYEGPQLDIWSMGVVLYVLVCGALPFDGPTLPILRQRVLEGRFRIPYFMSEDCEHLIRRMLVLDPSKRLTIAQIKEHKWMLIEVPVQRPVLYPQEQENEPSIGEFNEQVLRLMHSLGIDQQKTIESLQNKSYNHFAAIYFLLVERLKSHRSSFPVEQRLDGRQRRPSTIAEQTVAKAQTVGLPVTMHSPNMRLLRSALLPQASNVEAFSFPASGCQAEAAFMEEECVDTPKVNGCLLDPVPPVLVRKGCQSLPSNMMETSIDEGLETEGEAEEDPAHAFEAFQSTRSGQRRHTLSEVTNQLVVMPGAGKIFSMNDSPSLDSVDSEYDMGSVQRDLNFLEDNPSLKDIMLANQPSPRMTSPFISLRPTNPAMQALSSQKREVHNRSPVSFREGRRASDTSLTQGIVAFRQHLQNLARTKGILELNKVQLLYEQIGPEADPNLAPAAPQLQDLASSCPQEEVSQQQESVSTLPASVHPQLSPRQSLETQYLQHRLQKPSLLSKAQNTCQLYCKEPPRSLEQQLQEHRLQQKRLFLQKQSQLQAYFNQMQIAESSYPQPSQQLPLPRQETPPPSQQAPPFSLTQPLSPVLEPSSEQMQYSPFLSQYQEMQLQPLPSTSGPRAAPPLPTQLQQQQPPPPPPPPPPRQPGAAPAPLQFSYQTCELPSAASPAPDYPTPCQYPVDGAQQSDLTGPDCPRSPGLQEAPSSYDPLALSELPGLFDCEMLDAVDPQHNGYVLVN

As for `Nc1nc(-c2ccc3c(c2)C(=Cc2cc(Br)c(O)c(Br)c2)C(=O)N3)cs1`, the inhibition (usually the relative decrease from the control value, in per cent) in assay [1] was 0.67%; in assay [2] it was -0.9%; in assay [3], -1.85%; in [4], 3.78%; in assay [5] it was 5.21%; in assay [6], -3.21%. Further, the inhibition in assay [7] is -2.57%; in assay [8] it was 3.74%; in [9], 25.6%; in assay [10] it was 10.8%; in [11], 50.1%; in assay [12], 5.73%. Moreover, the inhibition was 42.7% in assay [13]; -1.39% in [14]; -0.3% in assay [15]; -3.45% in assay [16]; -0.64% in assay [17]; 0.67% in assay [18].
Regarding `O=C(Nc1n[nH]c2nc(-c3ccco3)c(Br)cc12)C1CC1`, the inhibition is 2.09% in assay [1]; 0.09% in [2]; -1.87% in assay [3]; 1.65% in assay [4]; 2.36% in assay [5]; 4.24% in assay [6]. The inhibition in assay [7] was 1.34%; in [8] it was -0.5%; in assay [9], 0.54%; in [10], -0.2%; in assay [11], 0.42%; in assay [12] it was -1.42%. Moreover, the inhibition in [13] was -2.95%; in assay [14] it was 0.87%; in assay [15], 0.07%; in assay [19], 2.49%; in assay [16], 5.66%; in assay [20], 3.56%. Moreover, the results for the inhibition in assay [17] and in assay [18] were 5% and 6.52%, respectively.
For the compound `O=C1NC(=O)C(N2CCc3ccccc32)=C1c1ccc(Cl)cc1`, the inhibition in assay [1] was 2.02%; in assay [2] it was 0.1%; in assay [3], -1.5%; in [4], 3.36%; in [5], 5.29%; in assay [6], 4.72%. Also, the inhibition in assay [7] was 2.26%; in [8] it was 0.92%; in assay [9] it was 1.27%; in [10], 0.55%; in assay [11], 0.77%; in assay [12] it was -1.28%. Also, the inhibition in assay [13] is -2.25%; in [14], 1.12%; in [15], 0.55%; in [19] it was 5.76%; in assay [16], 7.18%; in assay [20], 1.33%. Also, the inhibition in assay [17] stood at 5.15%; in [18], 3.01%.
As for `CCn1c(-c2nonc2N)nc2c(N3CCCC3)nccc21`, the inhibition in assay [1] was 3.46%; in assay [2], -0.88%; in [3], -1.38%; in assay [4], 3.74%; in assay [5] it was -1.02%; in [6] it was -3.65%. Besides, the inhibition in assay [7] was -3.95%; in assay [8], 0.8%; in assay [9], 1.03%; in assay [10], -0.33%; in assay [11], 0.29%; in [12], -0.84%. The inhibition in assay [13] is 1%; in assay [14], -0.99%; in [15] it was -0.15%; in assay [19], -7.25%; in [16], -2.47%; in [20], -7.08%. Also, the values for the inhibition in assay [17] and in assay [18] were -6.02% and -0.24%, respectively.
As to `COc1ccccc1Nc1ncc(-c2ccccc2)o1`, the inhibition in assay [1] is 3.48%; in assay [2] it was -0.06%; in [3], 1.05%; in [4] it was 8.92%; in [5] it was 13.1%; in assay [6] it was 5.65%. The inhibition in [7] was 5.8%; in assay [8], 0.63%; in assay [9], 1.55%; in assay [10], 0.78%; in assay [11], 0.53%; in assay [12], 0.22%. Further, the inhibition is 0.86% in assay [13]; 2.09% in [14]; 1.9% in assay [15]; -1.04% in [19]; 14.1% in assay [16]; 1.94% in [20]. Moreover, the inhibition in assay [17] amounted to 5.2%; in assay [18], 1.18%.
Take `CCn1c(-c2nonc2N)nc2c(C#CC(C)(C)O)nc(OC[C@@H](N)c3ccccc3)cc21`: the inhibition in assay [1] is 13.6%; in assay [2] it was 0.65%; in assay [3] it was 16%; in assay [4], 0.84%; in assay [5], 4.71%; in assay [6], -2.07%. Also, the inhibition in assay [7] was -2.54%; in assay [8] it was 1.15%; in [9], 3.59%; in [10], 0.23%; in [11], 2.38%; in assay [12], 0.56%. The inhibition in assay [13] is 5.51%; in [14], -0.92%; in assay [15], -1.02%; in assay [19], 1.01%; in [16], 0.3%; in assay [20], -1.91%. For the same compound, the inhibition was found to be 1.75% in [17] and 0.4% in assay [18].
For the compound `COc1ccc(COc2ccc(Cc3cnc(N)nc3N)cc2OC)cc1`, the inhibition is 3.13% in [1]; 1.77% in [2]; 0.54% in assay [3]; -0.96% in assay [4]; 1.56% in assay [5]; 1.58% in [6]. The inhibition was -1.66% in [7]; 1.34% in [8]; 0.49% in [9]; 2.71% in assay [10]; 3.29% in assay [11]; 2.12% in assay [12]. For the same compound, the inhibition was 0.23% in assay [13]; -0.2% in assay [14]; -1.74% in assay [15]; -2.62% in assay [19]; 2.92% in [16]; -5.52% in assay [20]. The inhibition in assay [17] was -1.07%; in [18], 2.12%.
